# About 1,000 (1.4%) of roughly 69,000 compounds showed an effect of 50% or more. The entries come from a sample that favours strong results as a whole.
# Tested on: Leishmania donovani
# Test: Leishmania intramacrophage assay
# Assay type: functional, organism-based
# Set-up: scale not given: in the data most compounds retested in dose-response had high values
smiles,measurement,setting,value
Cc1csc(NC(=O)[C@@H]2C[C@H]3[C@H](CCN3S(C)(=O)=O)O2)n1,Percent Effect,"30.3 µM, […]",37.69%
Cn1ncc2c(NCCCOc3cccnc3)nc(C3CCCC3)nc21,Percent Effect,"30.3 µM, […]",7.938%
CCOCCNc1nc(C2CCCC2)nc2c1cnn2C,Percent Effect,"30 µM, 30.03 µM",33.9%
Cn1ncc2c(NCCOc3ccc(F)cc3)nc(C3CCCC3)nc21,Percent Effect,"30 µM, 30.03 µM",50.15%
CC[C@H]1CN(C(=O)C2CC2)CC[C@H]1CC(=O)NCCN1CCOCC1,Percent Effect,"30.3 µM, […]",-123.3%
CN(Cc1n[nH]c2c1CCCC2)C(=O)c1cccc(CCC(C)(C)O)c1,Percent Effect,"30.3 µM, […]",22.46%
CN(Cc1n[nH]c2c1CCC2)C(=O)c1cccc(CCC(C)(C)O)c1,Percent Effect,"30.3 µM, […]",57.38%
CN(Cc1cc[nH]n1)C(=O)c1cccc(CCC(C)(C)O)c1,Percent Effect,"30 µM, 30.03 µM",14.32%
N#Cc1ccc(CN2CCN(C(=O)c3cc(C4CC4)[nH]n3)CC2)cc1,Percent Effect,"30 µM, 30.03 µM",47.32%
CC(C)(C)CN(CCC#N)C(=O)c1cccc(CN2CCCC2)c1,Percent Effect,"30.3 µM, […]",15.51%
Cc1cccnc1C(=O)N1CCCC(c2[nH]ncc2S(C)(=O)=O)C1 (configuration not stated),Percent Effect,"30 µM, 30.03 µM",-23.25%
CC(=O)N1CC[C@]2(O)CCN(Cc3nc(C)c[nH]3)C[C@@H]2C1,Percent Effect,"30.3 µM, […]",3.766%
O=C(O)C(F)(F)F.c1cnc(N2C[C@H]3CCN(CC4CC4)C[C@H]3C2)cn1,Percent Effect,"30.3 µM, […]",30.4%
O=C(C1CCCC1)N1C[C@@H]2CCN(c3cnccn3)C[C@@H]2C1.O=C(O)C(F)(F)F,Percent Effect,"30.3 µM, […]",10.31%
O=C(O)C(F)(F)F.O=C(O)C(F)(F)F.c1cnc(N2C[C@H]3CCN(CCN4CCCC4)C[C@H]3C2)cn1,Percent Effect,"30.3 µM, […]",50.81%
COC(=O)c1ccc(OC)c(OC23CCCN(CC2)C3)c1 (configuration not stated),Percent Effect,"30.3 µM, […]",-2.222%
COc1ccc(SCC2CNc3nc4ccccc4c(=O)n32)cc1 (configuration not stated),Percent Effect,"30.3 µM, […]",24.33%
O=C(NCCNc1ccc(C(F)(F)F)cn1)c1ccc(F)cc1Cl,Percent Effect,30 µM,35.81%
Cc1nccn1CCC1CCCCN1Cc1ccc(O)cc1Cl (configuration not stated),Percent Effect,"30.3 µM, […]",62.65%
Cc1cc2c(cc1CN1CCCCC1CCn1ccnc1C)OCO2 (configuration not stated),Percent Effect,"30.3 µM, […]",16.68%
Cc1nccn1CCC1CCCCN1Cc1ccncc1 (configuration not stated),Percent Effect,"30 µM, 30.03 µM",14.55%
COc1ccccc1CCN1CCCC(CN(C)Cc2ccc(C)o2)C1 (configuration not stated),Percent Effect,"30.3 µM, […]",51.06%
COc1ccc(CCN2CCCC(CN(C)Cc3ccc(C)o3)C2)cc1 (configuration not stated),Percent Effect,"30 µM, 30.03 µM",48.36%
COc1ccccc1CCN1CCCC(CN(C)Cc2c[nH]c(C)n2)C1 (configuration not stated),Percent Effect,"30.3 µM, […]",23.77%
CN(C)S(=O)(=O)N1CCC(Oc2ccc(C#N)cc2)CC1,Percent Effect,"30 µM, 30.03 µM",23.32%
COCCNC(=O)CCn1ncc2c(Cl)cccc21,Percent Effect,"30.3 µM, […]",-81.24%
CN(C)C(=O)CNC(=O)CCn1ncc2c(Cl)cccc21,Percent Effect,"30 µM, 30.03 µM",13.94%
CN(C)CCNC(=O)CCn1ncc2c(Cl)cccc21,Percent Effect,"30.3 µM, […]",55.96%
CCN(CC)CC(=O)NCc1cccnc1-n1cnc2ccccc21,Percent Effect,"30.3 µM, […]",12.53%
Cc1nc(CNc2ccc(C(=O)NCc3ccco3)cc2C)no1,Percent Effect,"30.3 µM, […]",3.169%
COc1cc(N2CC[C@H](O)[C@@H]2Cc2cccnc2)ncn1,Percent Effect,"30.3 µM, […]",5.968%
COc1cc(N2CC[C@@H](O)[C@@H]2Cc2ccccc2)ncn1,Percent Effect,"30.3 µM, […]",51.86%
COc1cc(N2CC[C@H](O)[C@@H]2Cc2ccccc2)ncn1,Percent Effect,"30.3 µM, […]",33.09%
Cc1cc(C(=O)N2CC[C@@]3(C[C@@H](NS(C)(=O)=O)CCO3)C2)no1,Percent Effect,"30.3 µM, […]",13.02%
O=C(CCn1cncn1)NCCOc1cccc(Cl)c1,Percent Effect,"30.3 µM, […]",-12.3%
CC(=O)N1CCC(NC(C)c2cnn(-c3ccc(F)cc3F)c2C)CC1 (configuration not stated),Percent Effect,"30.3 µM, […]",3.786%
Cc1c(C(C)NC2CCCC2)cnn1-c1ccc(F)cc1F (configuration not stated),Percent Effect,"30.3 µM, […]",6.771%
Cc1c(C(C)NC2CCN(C(C)C)CC2)cnn1-c1ccc(F)cc1F (configuration not stated),Percent Effect,"30.3 µM, […]",61.65%
CCN(CCOC)C(=O)c1ccc2c(c1)nc(N1CC[C@H](O)C1)n2C,Percent Effect,"30.3 µM, […]",20.98%
COc1c(CNCc2ccc3c(c2)OCCO3)c(C(C)C)nn1C,Percent Effect,30 µM,-2.541%
CCc1nc(C)c(CN2CCN(c3ncnc4scc(C)c34)CC2)[nH]1,Percent Effect,"30.3 µM, […]",-3.854%
CCc1nc(C)c(CN2CCN(c3ncnc4c(C)csc34)CC2)[nH]1,Percent Effect,"30.3 µM, […]",24.01%
Cc1n[nH]c(CN2CCN(c3ncnc4scc(C)c34)CC2)c1Cl,Percent Effect,"30.3 µM, […]",71.39%
Cc1ccccc1CCNC(=O)C1CC(=O)N(CC(F)(F)F)C1 (configuration not stated),Percent Effect,"30 µM, 30.03 µM",9.865%
O=C(NCCn1ccnc1)N1CCCC1c1ccc2c(c1)OCCO2 (configuration not stated),Percent Effect,30 µM,14.25%
CC(C)(C(=O)NCc1n[nH]c(=O)[nH]1)c1ccc(F)cc1,Percent Effect,"30.3 µM, […]",17.25%
Cc1cc(=O)n2nc(Oc3ccc(Cl)c(C)c3)sc2n1,Percent Effect,"30.3 µM, […]",74.91%
Cc1cc(=O)n2nc(Oc3cc(Cl)cc(Cl)c3)sc2n1,Percent Effect,"30.3 µM, […]",-38.32%
Cc1cc(=O)n2nc(Oc3ccc(F)c(F)c3)sc2n1,Percent Effect,"30.3 µM, […]",-0.08982%
COC(=O)NC1(C(=O)NCc2ccc(-c3ccn[nH]3)cc2)CCCC1,Percent Effect,"30.3 µM, […]",3.496%
CC(C)NC(=O)c1sccc1N(C)S(=O)(=O)c1ccc(Cl)cc1,Percent Effect,"30 µM, 30.03 µM",7.242%
CNC(=O)c1sccc1N(C)S(=O)(=O)c1ccc(Cl)cc1,Percent Effect,"30.3 µM, […]",77.15%
